This note sets out measurements from the supplement of paper PMC8728848.

The full list was thinned out, with the strongest signals kept by preference.

Assay in all cases: glycan array binding signal (z-score within array); higher = stronger binding
Common to all, as to conditions: glycan notation: IUPAC condensed, linker removed

The target of one assay is Man(b1-4)GlcNAc. An outline of the steps: (§1)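 Columns mapping to the same glycan were averaged after glycan names were converted to IUPAC-condensed notation. The data come from 3228 arrays in the Consortium for Functional Glycomics database, limited to those with an available protein sequence. Binding is reported as a within-array Z-score averaged across arrays of one protein sequence and across linkers.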

Assay [1] deals with Neu5Ac(a2-3)Gal(b1-3)GalNAc. An outline of the steps: as §1
Assay [2] deals with Neu5Ac(a2-3)Gal(b1-3)[Neu5Ac(a2-6)]GalNAc. In a few lines:
as §1

Assay [3] addresses Neu5Ac(a2-3)Gal(b1-3)]Neu5Ac(a2-3)Gal(b1-4)]GlcNAc. In a few lines: as §1
Assay [4] addresses Neu5Ac(a2-3)Gal(b1-4)GlcNAc(b1-2)Man(a1-3)[Neu5Ac(a2-3)Gal(b1-4)GlcNAc(b1-2)Man(a1-6)]Man(b1-4)GlcNAc(b1-4)GlcNAc. An outline of the steps:
as §1

The target in assay [5] is Neu5Ac(a2-3)Gal6S(b1-4)GlcNAc. In a few lines:
as §1

Assay [6] addresses Neu5Ac(a2-3)[GalNAc(b1-4)]Gal(b1-4)GlcNAc. In a few lines:
as §1

Assay [7] deals with Neu5Ac(a2-6)Gal(b1-4)GlcNAc(b1-3)Gal(b1-3)GlcNAc. In a few lines: as §1
Assay [8] addresses Neu5Ac(a2-6)Gal(b1-4)GlcNAc(b1-3)Gal(b1-4)GlcNAc(b1-2)Man(a1-3)[Neu5Ac(a2-6)Gal(b1-4)GlcNAc(b1-3)Gal(b1-4)GlcNAc(b1-2)Man(a1-6)]GalNAc. In a few lines: as §1
Assay [9] deals with Neu5Ac(a2-6)Gal(b1-4)GlcNAc(b1-3)Gal(b1-4)GlcNAc(b1-3)GalNAc. An outline of the steps:
as §1

Assay [10] has as its target Neu5Ac(a2-8)Neu5Gc(a2-3)Gal(b1-4)GlcNAc. In a few lines:
as §1

A further assay addresses Neu5Gc(a2-3)Gal(b1-4)Glc. In a few lines: as §1
Assay [11] concerns the target Neu5Gc(a2-3)Gal(b1-4)[Fuc(a1-3)]GlcNAc. In a few lines:
as §1

The target of assay [12] is Neu5Gc(b2-6)Gal(b1-4)GlcNAc. In a few lines:
as §1

B1: PX9961H-bth-557-24-557 (Bacteroides thetaiotaomicron) (protein)
chain: EETRTEVEKKNYMNNAEEAKDVLLGVYRTNTLDAMYGYYLSILFNLGTDISQVEGSGNENFRIIPTNSFPTTQSEVQQTWAALYTGIYRANDFLERISNKIGSYTTTDKKLATLYIAEARALRGMFYFELVRRFGNVVLMTSTQMSNQNPATYVQSAPEKVYEYIEDDLLYACDILPYATDDQYRESNDYRFSKGAALGLLTKVYATWAGYPVKDESKWEAAAKTARILVESGKHGLLKDYEQLWKNTCNGTWDPTESLIEISFYSPTVSGNSDPVGRIGKWNGVKTTAIAGVRGSCAANVKVVHTFVLDWREDVSDIRRDLSIANYQYTDTKKSLWVAGASDTDESAAEKDADPTKAQKNKQNYTPAKWDIQKYVTTNSFINNDKSNVNWYFLRYADVLLLYAEALNEWKHGPDAEAYNAINAVRRRGYGNPSNTSACDLPQGLDETSFREAVRKERSYELSFEGHRRQDLIRWGIYYKTVQATAKELGYWWEGTGSPNYSVATYTEEGKHELFPIPQRDMDLCIQFNQNPKW
As to B1, the “glycan array binding signal (z-score)” value with Man(b1-4)GlcNAc is -0.424; in [1], -0.207; in assay [2], -0.299; in assay [3], -0.127; in assay [4], -0.412; in assay [5], -0.532. In addition, the “glycan array binding signal (z-score)” value in assay [6] was -0.571; in [7], -0.166; in assay [8] it was 0.218; in assay [9] it was -0.503; in assay [10] it was 7.98; in the assay with Neu5Gc(a2-3)Gal(b1-4)Glc, -0.062. In addition, the “glycan array binding signal (z-score)” value in assay [11] was -0.313; in assay [12] it was -0.202.
